“And” between values parts separate entries of the source, which are not always exact repeats. Equal entries are not always repeated. Inconclusive results are not listed. The source made the active and inactive calls. Rule for the calls: active = hit-call score of the fitted dose curve at least 0.9, where 1 is the maximum; inconclusive = response in the unintended direction; inactive = score below 0.9.
Experiments:
[1] = target: rat Thyrotropin Releasing Hormone Receptor (TRH), Trhr (gene 25570) (UniProt Q01717); assay: NVS_GPCR_rTRH: NovaScreen (NVS) G Protein-Coupled Receptor Assay for rat Thyrotropin Releasing Hormone Receptor (TRH) (AID 2283329);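 note: hit means lower bound tracer signal versus DMSO baseline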
rat Thyrotropin Releasing Hormone Receptor (TRH), Trhr (gene 25570), sequence (Q01717 whole entry, looked up): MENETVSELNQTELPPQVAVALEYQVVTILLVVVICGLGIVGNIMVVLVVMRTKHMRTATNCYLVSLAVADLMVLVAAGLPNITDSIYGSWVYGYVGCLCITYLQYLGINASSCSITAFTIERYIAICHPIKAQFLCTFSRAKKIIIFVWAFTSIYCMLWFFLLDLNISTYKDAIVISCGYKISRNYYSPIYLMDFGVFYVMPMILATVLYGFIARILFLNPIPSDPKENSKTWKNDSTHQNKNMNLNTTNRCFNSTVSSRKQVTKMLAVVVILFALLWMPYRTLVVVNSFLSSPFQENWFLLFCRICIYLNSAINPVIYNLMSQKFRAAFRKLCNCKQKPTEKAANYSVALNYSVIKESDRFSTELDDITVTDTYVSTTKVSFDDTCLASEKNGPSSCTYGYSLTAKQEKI
Method in brief: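 Cell-free radioligand binding on rat forebrain membranes; bound tracer measured by filter-based scintillation counting 4 hours after dosing. Loss of signal versus DMSO baseline indicates displacement; primary screen at 25 uM in duplicate, actives then run in concentration series.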

[2] = target: Sodium channel protein type 1 subunit alpha (Rattus norvegicus) (UniProt P04774); assay: NVS_IC_rNaCh_site2: NovaScreen (NVS) Ion Channel Assay for rat Sodium Channel, Site 2 (NaCh) (AID 2283322);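 note: hit means loss of radioligand binding signal relative to DMSO so AC50 marks displacement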
Method in brief: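 Membranes: rat forebrain. Format: competitive radioligand displacement, filter separation, scintillation readout, 1 h exposure. Primary screen in duplicate at 25 uM; actives retested in concentration series.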

[3] = target: chimpanzee Androgen Receptor (AR), AR (gene 747460) (UniProt O97775); assay: NVS_NR_cAR: NovaScreen (NVS) Nuclear Receptor Binding Assay for chimpanzee Androgen Receptor (AR) (AID 2283346);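 note: radioligand displacement from AR measured by scintillation counting in a cell-free assay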
chimpanzee Androgen Receptor (AR), AR (gene 747460), sequence (O97775 whole entry, looked up): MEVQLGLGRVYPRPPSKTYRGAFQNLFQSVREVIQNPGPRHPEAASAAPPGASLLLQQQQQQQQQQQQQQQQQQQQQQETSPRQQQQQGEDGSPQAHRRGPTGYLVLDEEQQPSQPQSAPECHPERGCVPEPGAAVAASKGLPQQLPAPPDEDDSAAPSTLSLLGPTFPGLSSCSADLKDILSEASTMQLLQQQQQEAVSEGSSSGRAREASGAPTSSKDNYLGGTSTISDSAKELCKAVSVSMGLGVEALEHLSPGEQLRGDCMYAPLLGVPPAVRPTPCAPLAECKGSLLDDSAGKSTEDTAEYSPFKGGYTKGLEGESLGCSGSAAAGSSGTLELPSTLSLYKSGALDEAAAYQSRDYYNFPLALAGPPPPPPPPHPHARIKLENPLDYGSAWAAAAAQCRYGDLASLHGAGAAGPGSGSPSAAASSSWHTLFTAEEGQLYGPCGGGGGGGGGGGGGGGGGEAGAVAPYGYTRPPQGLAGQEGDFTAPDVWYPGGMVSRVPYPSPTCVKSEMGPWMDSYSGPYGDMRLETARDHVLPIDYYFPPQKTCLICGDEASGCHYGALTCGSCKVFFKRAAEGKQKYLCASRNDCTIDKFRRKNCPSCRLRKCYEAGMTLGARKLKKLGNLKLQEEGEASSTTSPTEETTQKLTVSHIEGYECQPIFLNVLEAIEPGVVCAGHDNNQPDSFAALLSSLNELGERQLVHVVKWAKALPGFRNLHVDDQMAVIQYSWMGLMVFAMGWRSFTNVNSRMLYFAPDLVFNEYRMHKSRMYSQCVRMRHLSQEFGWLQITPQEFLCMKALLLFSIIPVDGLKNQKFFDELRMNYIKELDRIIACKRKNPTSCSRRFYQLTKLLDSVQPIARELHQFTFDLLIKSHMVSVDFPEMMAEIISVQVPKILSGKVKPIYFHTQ
Method in brief: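 Cell-free competition binding with insect-cell (Sf9/Sf21) extracted chimpanzee AR; scintillation signal from lysate at 72 h. Screened in duplicate at 25 uM, then concentration-response for actives; fitting relative to DMSO.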

[4] = target: rat Gamma-Aminobutyric Acid Type A Receptor, Non-Selective (GABAR-NonSelective), Gabra1 (gene 29705) (UniProt P62813); assay: NVS_LGIC_rGABAR_NonSelective: NovaScreen (NVS) Ligand-Gated Ion Channel Assay for rat Gamma-Aminobutyric Acid Type A Receptor, Non-Selective (GABAR-NonSelective) (AID 2283326)
rat Gamma-Aminobutyric Acid Type A Receptor, Non-Selective (GABAR-NonSelective), Gabra1 (gene 29705), sequence (P62813 whole entry, looked up): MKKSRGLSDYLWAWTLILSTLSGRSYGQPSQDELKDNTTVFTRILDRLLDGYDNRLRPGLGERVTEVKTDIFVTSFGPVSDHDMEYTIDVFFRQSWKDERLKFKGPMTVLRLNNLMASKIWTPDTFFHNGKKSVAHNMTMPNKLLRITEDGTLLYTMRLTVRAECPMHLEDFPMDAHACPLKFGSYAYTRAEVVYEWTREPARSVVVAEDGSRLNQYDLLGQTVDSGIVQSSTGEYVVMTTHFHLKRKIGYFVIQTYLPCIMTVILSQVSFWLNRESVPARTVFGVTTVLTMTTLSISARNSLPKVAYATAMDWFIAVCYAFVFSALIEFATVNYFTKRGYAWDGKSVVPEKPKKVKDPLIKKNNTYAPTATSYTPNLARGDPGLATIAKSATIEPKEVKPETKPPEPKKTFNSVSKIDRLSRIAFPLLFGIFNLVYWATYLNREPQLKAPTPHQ
Method in brief: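 Radioligand displacement on rat whole-brain extract, 1 h, filter scintillation readout; signal loss fitted versus DMSO. Primary screen in duplicate at 25 uM; hits (e.g. ≥30% inhibition) retested in concentration-response up to 50 uM.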

[5] = target: rat Peripheral-type Benzodiazepine Receptor (PBR), Tspo (gene 24230) (UniProt P16257); assay: NVS_MP_rPBR: NovaScreen (NVS) Membrane Protein Assay for rat Peripheral-type Benzodiazepine Receptor (PBR) (AID 2283335)
rat Peripheral-type Benzodiazepine Receptor (PBR), Tspo (gene 24230), sequence (P16257 whole entry, looked up): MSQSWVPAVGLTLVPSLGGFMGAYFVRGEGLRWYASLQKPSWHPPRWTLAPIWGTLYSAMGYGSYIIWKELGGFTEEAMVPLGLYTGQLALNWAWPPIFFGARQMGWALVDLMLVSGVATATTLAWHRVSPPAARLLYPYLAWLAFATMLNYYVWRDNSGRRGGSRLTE
Method in brief: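 Rat kidney membranes; radioligand binding with displacement, filter-based scintillation counting, 1 h incubation. Primary screen in duplicate at 25 uM, actives followed in concentration series; loss of binding vs DMSO.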

[6] = target: human Peripheral-type Benzodiazepine Receptor (PBR), TSPO (gene 706) (UniProt P30536); assay: NVS_MP_hPBR: NovaScreen (NVS) Membrane Protein Assay for human Peripheral-type Benzodiazepine Receptor (PBR) (AID 2283331);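 note: hits reduce radioligand binding relative to DMSO baseline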
human Peripheral-type Benzodiazepine Receptor (PBR), TSPO (gene 706), sequence (P30536 whole entry, looked up): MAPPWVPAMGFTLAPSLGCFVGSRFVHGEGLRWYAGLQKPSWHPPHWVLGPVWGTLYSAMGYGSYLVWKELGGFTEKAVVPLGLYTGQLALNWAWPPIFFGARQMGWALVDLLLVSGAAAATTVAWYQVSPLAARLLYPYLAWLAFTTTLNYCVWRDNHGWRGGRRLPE
Method in brief: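 Scintillation counts of filter-bound radioligand served as read-out after 1 h chemical dosing of human colonic membrane preparations. Activity was scored as signal loss against DMSO; initial duplicates at 25 uM, confirmatory concentration series afterward.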

[7] = target: rat Neonicotinoid receptor (NNR), Chrna7 (gene 25302) (UniProt Q05941); assay: NVS_LGIC_rNNR_BungSens: NovaScreen (NVS) Ligand-Gated Ion Channel Assay for rat Neonicotinoid receptor (NNR) (AID 2283315)
rat Neonicotinoid receptor (NNR), Chrna7 (gene 25302), sequence (Q05941 whole entry, looked up): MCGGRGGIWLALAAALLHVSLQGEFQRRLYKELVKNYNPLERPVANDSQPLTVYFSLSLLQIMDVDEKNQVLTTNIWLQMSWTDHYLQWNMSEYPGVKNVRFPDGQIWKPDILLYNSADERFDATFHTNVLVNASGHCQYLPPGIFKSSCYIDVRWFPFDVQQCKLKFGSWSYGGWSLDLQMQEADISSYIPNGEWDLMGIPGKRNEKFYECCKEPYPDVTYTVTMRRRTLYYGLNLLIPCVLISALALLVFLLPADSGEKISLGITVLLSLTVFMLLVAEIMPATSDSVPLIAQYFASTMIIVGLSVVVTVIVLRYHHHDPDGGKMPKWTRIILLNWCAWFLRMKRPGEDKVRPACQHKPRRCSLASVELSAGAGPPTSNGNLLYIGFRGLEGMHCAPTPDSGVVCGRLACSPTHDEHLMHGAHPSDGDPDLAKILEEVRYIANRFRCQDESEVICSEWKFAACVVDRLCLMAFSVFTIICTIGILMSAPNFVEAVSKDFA
Method in brief: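 Radioligand displacement binding on rat cortical membranes, 2.5 h incubation, filtration and scintillation counting. Loss of specific binding fitted relative to DMSO.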

[8] = NVS_IC_rCaBTZCHL: NovaScreen (NVS) Ion Channel Assay for Calcium Channel, Type L, Benzothiazepine Site (CaBTZCHL) (AID 2283337)
Method in brief: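 Scintillation counting of filter-bound radioligand gave the read-out, with reduced binding versus DMSO scored as activity. Membranes came from rat cortex and were read 1.5 h after compound addition. Chemicals were screened first in duplicate at 25 uM.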

[9] = target: bovine Estrogen Receptor (ER), ESR1 (gene 407238) (UniProt P49884); assay: NVS_NR_bER: NovaScreen (NVS) Nuclear Receptor Binding Assay for bovine Estrogen Receptor (ER) (AID 2283345);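 note: actives lower the bound radioligand count which means they displace the ER ligand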
bovine Estrogen Receptor (ER), ESR1 (gene 407238), sequence (P49884 whole entry, looked up): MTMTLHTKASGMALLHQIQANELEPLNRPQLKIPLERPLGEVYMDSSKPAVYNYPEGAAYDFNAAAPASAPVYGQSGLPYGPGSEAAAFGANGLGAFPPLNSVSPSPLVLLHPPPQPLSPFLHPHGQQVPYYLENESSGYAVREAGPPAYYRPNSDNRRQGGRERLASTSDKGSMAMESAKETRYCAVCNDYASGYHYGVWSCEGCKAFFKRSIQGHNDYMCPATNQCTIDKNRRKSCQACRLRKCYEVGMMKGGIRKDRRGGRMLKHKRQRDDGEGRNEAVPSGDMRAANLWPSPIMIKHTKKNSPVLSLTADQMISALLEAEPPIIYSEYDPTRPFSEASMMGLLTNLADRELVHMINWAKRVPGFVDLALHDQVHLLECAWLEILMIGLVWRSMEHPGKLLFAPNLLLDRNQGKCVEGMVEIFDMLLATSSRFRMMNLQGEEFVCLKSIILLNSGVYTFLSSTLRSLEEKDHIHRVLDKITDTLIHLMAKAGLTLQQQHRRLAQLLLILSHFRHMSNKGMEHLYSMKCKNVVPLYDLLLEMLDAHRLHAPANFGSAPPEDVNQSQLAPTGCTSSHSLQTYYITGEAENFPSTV
Method in brief: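 Cell-free radioligand binding with receptor from bovine uterine membranes, read by scintillation counting 18 h after dosing. Loss of specific binding was scored against DMSO; primary screen at 25 uM in duplicate, actives then run as concentration series.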

## NCCCN1CCOCC1
[1]
  outcome: inactive

## O=C(O)c1ccc(C(=O)O)cc1
[1]
  outcome: inactive

## C[Si](O[Si](C)(C)C)O[Si](C)(C)C
[1]
  outcome: inactive

## Cc1cccc(C)c1C
[2]
  outcome: inactive

## OCCOCCOCCOCCO
[1]
  outcome: inactive
[3]
  outcome: inactive

## CC(C)=CCC[C@H](C)CC=O
[2]
  outcome: inactive

## CCCCCCCCCCCCN
[1]
  outcome: inactive

## OCCN1CCNCC1
[1]
  outcome: inactive

## CC1=CC(=O)NS(=O)(=O)O1
[1]
  outcome: inactive

## O=C=NC1CCC(CC2CCC(N=C=O)CC2)CC1 (stereo not drawn)
[2]
  AC50: 4.47 µM (active)

## O=C(O)c1ccc([N+](=O)[O-])cc1
[4]
  AC50: 4.02 µM (active)

## CCCCCCCCCCC(CO)CCCCCCCC (stereo not drawn)
[5]
  outcome: inactive

## O=C(Oc1ccccc1)c1ccc(O)cc1
[6]
  AC50: 9.99 µM (active)
[5]
  AC50: 4.86 µM (active)
[3]
  outcome: inactive

## CN(C)CCCN
[1]
  outcome: inactive

## CSc1nnc(C(C)(C)C)c(=O)[nH]1
[7]
  outcome: inactive

## CC(C)(C#N)c1cc(Cn2cncn2)cc(C(C)(C)C#N)c1
[1]
  outcome: inactive

## CC1COc2ccccc2N1C(=O)C(Cl)Cl (stereo not drawn)
[1]
  outcome: inactive
[5]
  AC50: 11 µM (active) and 9.31 µM (active)
[8]
  outcome: inactive
[9]
  AC50: 588 nM (active)

## O=C(Cl)c1cccc(C(=O)Cl)c1
[1]
  outcome: inactive

## COc1cc2ncnc(Nc3cccc(Cl)c3)c2cc1OC
[6]
  outcome: inactive
[5]
  outcome: inactive
[8]
  outcome: inactive

## CCN(CC)c1ccc2c(-c3ccccc3C(=O)O)c3ccc(=[N+](CC)CC)cc-3oc2c1
[1]
  outcome: inactive
[6]
  AC50: 16.8 µM (active)
[5]
  AC50: 13.2 µM (active)

## O=C(O)C[C@H](O)C[C@H](O)/C=C/c1c(C2CC2)nc2ccccc2c1-c1ccc(F)cc1
[2]
  AC50: 3.55 µM (active)

## CC(C)C[C@H]1C(=O)N2CCC[C@H]2[C@]2(O)O[C@](NC(=O)[C@@H]3C=C4c5cccc6[nH]c(Br)c(c56)C[C@H]4N(C)C3)(C(C)C)C(=O)N12
[1]
  outcome: inactive
[3]
  AC50: 1.05 µM (active)
